High-throughput results: PubChem BioAssay, Broad Institute
Pf Dd2 inh: P. falciparum Dd2 growth inhibition. 2.3% of 94,000 active. SYBR Green, 72 h; hits give low values. activity change, % at 10 µM; in the data active = activity change below about -80%
Tcruzi prolif: T. cruzi proliferation inhibition; T. cruzi beta-gal in NIH3T3, GalScreen luminescence, 90 h; inhibition, % at 8.34 µM; 5.9% of 77,000 active; AID 624255;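 active = mean inhibition above about 93%, with at least 55% of replicates each passing it, limit read from the data, passing the limit was not always enough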
C diff HTS: blocks growth of Clostridium difficile; Clostridium difficile clinical isolate growth, OD600, 24 h; hits give low values; growth activity, negative = inhibition, % at 16 µg/mL (by protocol); 0.25% of 86,000 active;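 active = mean growth activity at or below -80% and every replicate also at or below -80%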;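 also: 0% = DMSO wells and -100% = levofloxacin 16 µg/mL wells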
An asterisk follows results filed as active; nt = no result shown. The list is not random: actives were taken first. Their share in the collection is about 6.7%.

SMILES	Pf Dd2 inh	Tcruzi prolif	C diff HTS
C[C@@H]1CCCCO[C@@H](CN(C)C(=O)Nc2cccc3ccccc23)[C@H](C)CN([C@@H](C)CO)C(=O)c2cc(NC(=O)c3ccccc3)ccc2O1	57	89	-2
CO[C@H]1CN(C)C(=O)c2ccc(NC(=O)C3CCC3)cc2OC[C@@H](C)N(Cc2cccnc2)C[C@@H]1C	nt	17	nt
C[C@H](CO)N1C[C@H](C)[C@@H](CN(C)Cc2ccc(C(=O)Nc3ccccc3N)cc2)Oc2ccc(NC(=O)Nc3ccc(C(F)(F)F)cc3)cc2C1=O	-90*	-206	nt
O=C(c1ccc2c(c1)OCO2)N1CC(=O)N2[C@H](CO)[C@H](c3ccc(C#Cc4ccccc4)cc3)[C@H]2C1	-82*	nt	10
COc1ccc(C#Cc2ccc([C@@H]3[C@@H](CO)N4C(=O)CN(C(=O)c5ccccc5)C[C@H]34)cc2)cc1	-87*	nt	-7
C[C@H](NC(=O)C[C@H]1C[C@@H]2c3cc(NC(=O)NC4CCCCC4)ccc3O[C@@H]2[C@H](CO)O1)c1ccccc1	4	22	nt
CC(C)NC(=O)N(C)C[C@H]1OCCCC[C@H](C)Oc2ccc(NC(=O)Nc3ccc(C(F)(F)F)cc3)cc2C(=O)N([C@@H](C)CO)C[C@H]1C	-33	49	9
C[C@@H]1CN([C@@H](C)CO)C(=O)c2cc(NC(=O)CCC(F)(F)F)ccc2O[C@@H](C)CCCCO[C@H]1CN(C)Cc1ccc(Cl)c(Cl)c1	-80	64	8
C[C@@H]1CN([C@H](C)CO)C(=O)c2cc(NS(=O)(=O)c3cn(C)cn3)ccc2O[C@@H](C)CCCCO[C@H]1CN(C)S(=O)(=O)c1cn(C)cn1	49	-40	-1
CO[C@@H]1CN(C)C(=O)c2ccc(NC(=O)C3CCCCC3)cc2OC[C@H](C)N(C)C[C@@H]1C	-9	11	-4
CC(C)CC#Cc1ccc2c(c1)O[C@H](CN(C)C(=O)C1CCC1)[C@H](C)CN([C@@H](C)CO)S2(=O)=O	-44	95	10
C[C@@H]1CN([C@@H](C)CO)C(=O)c2cc(NC(=O)c3ccncc3)ccc2O[C@H]1CN(C)Cc1ccc2c(c1)OCO2	0	-24	1
CC=Cc1ccc2n(c1=O)C[C@H]1[C@H](CO)[C@@H](C(=O)Nc3ccc(-c4ccccc4)cc3)[C@@H]2N1C (mixture of isomers)	-24	26	5
C[C@H](CO)N1C[C@H](C)[C@H](CN(C)Cc2ccc(C(F)(F)F)cc2)Oc2c(NC(=O)CCCCCC(=O)Nc3ccccc3N)cccc2C1=O	-86*	nt	5
COCC#Cc1ccc([C@@H]2[C@@H](CO)N3CCCCN(S(=O)(=O)c4ccccc4F)C[C@H]23)cc1	-53	87	-8
COc1ccc2c3c([nH]c2c1)[C@H](CO)N(S(=O)(=O)c1cn(C)cn1)CC31CCN(Cc2ccccc2Cl)CC1	37	nt	nt
C[C@@H]1CN([C@@H](C)CO)C(=O)c2cccc(NC(=O)Nc3ccccc3)c2O[C@@H]1CN(C)Cc1ccc(C(=O)Nc2ccccc2N)cc1	-94*	69	1
O=C(C[C@H]1CC[C@@H]2[C@H](COC[C@H](O)CN2C(=O)c2ccncc2)O1)NCc1ccc(-c2ccccc2)cc1	-13	-45	nt
N#C[C@H]1[C@@H](c2ccc(C#Cc3ccccc3F)cc2)[C@H](CO)N1C(=O)c1cccnc1	-49	68	-26
CC(C)C#Cc1ccc2c(c1)O[C@H](CN(C)C(=O)C1CCCCC1)[C@H](C)CN([C@@H](C)CO)S2(=O)=O	-1	90	4
OC[C@H]1[C@H](c2ccccc2)C2(CN(Cc3ccccc3F)C2)N1Cc1ccccc1F	-93*	nt	22
C[C@H]1CN([C@@H](C)CO)C(=O)CCCn2nncc2CO[C@H]1CN(C)CC1CC1	11	-15	nt
CO[C@H]1CN(C)C(=O)c2ccc(NC(=O)Nc3cccc(F)c3)cc2OC[C@@H](C)N(C(=O)C2CC2)C[C@@H]1C	nt	2	nt
COc1ccc(NC(=O)N2CCC3(CC2)CN(CC2CC2)[C@@H](CO)c2c3c3ccc(OC)cc3n2C)cc1	41	nt	nt
Cc1ccc(S(=O)(=O)Nc2ccc3c(c2)C(=O)N([C@@H](C)CO)C[C@H](C)[C@@H](CN(C)Cc2ccncc2)O3)cc1	31	-12	0
SMILES	Pf Dd2 inh	Tcruzi prolif	C diff HTS
C[C@@H]1CN([C@H](C)CO)C(=O)c2cccc(NC(=O)CCCCCC(=O)Nc3ccccc3N)c2O[C@H]1CN(C)Cc1ccc(Cl)c(Cl)c1	-86*	nt	-10
COc1ccc2c3c([nH]c2c1)[C@@H](CO)N(CC1CC1)CC31CN(C(=O)c2ccc(F)cc2)C1	-55	nt	-5
O=C(Nc1nccs1)[C@@H]1[C@@H](CO)[C@@H]2Cn3c(ccc(-c4cccnc4)c3=O)[C@@H]2N1CC1CCCC1	-19	85	5
C[C@@H]1CN([C@H](C)CO)C(=O)Cc2cc(NS(=O)(=O)c3cccs3)ccc2O[C@@H]1CN(C)Cc1ccc(C(=O)Nc2ccccc2N)cc1	-86*	nt	8
CCNC(=O)C[C@H]1CC[C@@H]2[C@H](COC[C@@H](O)CN2C(=O)Nc2ccc(C(F)(F)F)cc2)O1	8	-31	62
CC(C)C#Cc1cnc2c(c1)C(=O)N([C@@H](C)CO)C[C@@H](C)[C@@H](CN(C)Cc1ccccc1F)O2	nt	65	2
CCCNC(=O)C[C@@H]1CC[C@@H]2[C@H](COC[C@@H](O)CN2C(=O)CC)O1	25	nt	1
N#C[C@@H]1[C@H](c2ccc(C3=CCCCC3)cc2)[C@@H](CO)N1C(=O)NC1CCCC1	-83*	nt	-5
Cc1noc(C)c1NC(=O)N(C)C[C@@H]1Oc2ccc(NS(=O)(=O)c3cn(C)cn3)cc2CC(=O)N([C@H](C)CO)C[C@H]1C	-83*	-8	4
O=C(c1cccc(F)c1)N1CCCCN2[C@H](C1)[C@H](c1ccc(-c3ccc(F)cc3)cc1)[C@@H]2CO	21	83	27
C[C@@H]1CN([C@H](C)CO)C(=O)c2cc(NC(=O)Nc3ccc(C(F)(F)F)cc3)ccc2O[C@@H](C)CCCCO[C@@H]1CN(C)Cc1ccc(Cl)c(Cl)c1	-87*	48	17
C[C@@H]1CCCCO[C@@H](CN(C)Cc2ccc3c(c2)OCO3)[C@@H](C)CN([C@@H](C)CO)C(=O)c2cc(NC(=O)Nc3ccc4c(c3)OCO4)ccc2O1	-18	87	nt
COc1ccc(NC(=O)N2CCCCN3[C@H](CO)[C@H](c4ccc(C#Cc5ccccc5)cc4)[C@H]3C2)cc1	-48	62	50
COc1ccc(NC(=O)N(C)C[C@@H]2Oc3c(NS(=O)(=O)c4ccc(Cl)cc4)cccc3C(=O)N([C@@H](C)CO)C[C@@H]2C)cc1	-23	7	0
C[C@@H]1CCCCO[C@@H](CN(C)CC2CCCCC2)[C@H](C)CN([C@@H](C)CO)C(=O)c2cc(NC(=O)CCCCCC(=O)Nc3ccccc3N)ccc2O1	-81*	67	-2
